Data on 37 compounds can be found in the supplement of paper PMC6331611.

± gives the standard deviation of the averaged measurements. Over roughly 1,600 compounds, “normalized intracellular growth (luminescence, IQM-normalized) in RAW264.7 macrophages” has its median near 1; the lowest 2% begin near 0.43. Only a selection was taken, and the lowest values are over-represented in it overall.

For this test, the system named is Salmonella enterica serovar Typhimurium SL1344. As to the kind of experiment: normalized intracellular growth (luminescence, IQM-normalized) in RAW264.7 macrophages (fraction of plate interquartile mean); higher = more bacterial growth (less inhibition). Conditions: 10 µM.

As for `COc1ccc2cc(C(C)C(=O)O)ccc2c1` (centres undefined), the normalized intracellular growth (time point: T3 (3 h)) was 1.04 ± 0.036 and the normalized intracellular growth (time point: Tfinal (~6 h)) was found to be 1.09 ± 0.089.

With `OCC(S)CS` (centres undefined), the normalized intracellular growth stood at 0.927 ± 0.011 (time point: T3 (3 h)) and 1.03 ± 0.053 (time point: Tfinal (~6 h)).

In the case of `CC(=O)OC1CC2CCC1(C)C2(C)C` (centres undefined), the normalized intracellular growth stood at 1.011 ± 0.01 (time point: T3 (3 h)) and 1.14 ± 0.018 (time point: Tfinal (~6 h)).

For the compound `O=C(O)c1ccc[n+]([O-])c1`, the normalized intracellular growth (time point: T3 (3 h)) worked out at 0.967 ± 0.051 and the normalized intracellular growth (time point: Tfinal (~6 h)) is 1.05 ± 0.023.

Regarding `CC[n+]1c(-c2ccccc2)c2cc(N)ccc2c2ccc(N)cc21`, the normalized intracellular growth by setting is: (time point: T3 (3 h)) 0.993 ± 0.05; (time point: Tfinal (~6 h)) 1.13 ± 0.11.

As for `C[C@@H]1O[C@@H](OC[C@H]2O[C@@H](Oc3c(-c4ccc(OCCO)c(OCCO)c4)oc4cc(OCCO)cc(O)c4c3=O)[C@H](O)[C@@H](O)[C@@H]2O)[C@H](O)[C@H](O)[C@H]1O`, the normalized intracellular growth stood at 0.951 ± 0.034 (time point: T3 (3 h)) and 0.746 ± 0.24 (time point: Tfinal (~6 h)).

On to `C[C@@H]1CC2C3C[C@H](F)C4=CC(=O)C=C[C@]4(C)[C@@]3(F)[C@@H](O)C[C@]2(C)[C@@]1(O)C(=O)COC(=O)C(C)(C)C` (some centres undefined), for which the normalized intracellular growth by setting is: (time point: T3 (3 h)) 0.961 ± 0.055; (time point: Tfinal (~6 h)) 0.888 ± 0.12.

Regarding `O=C(O)C1=C(CSc2nnnn2CS(=O)(=O)O)CS[C@@H]2[C@H](NC(=O)[C@H](O)c3ccccc3)C(=O)N12`, the normalized intracellular growth came out at 0.979 ± 0.034 (time point: T3 (3 h)) and 0.824 ± 0.19 (time point: Tfinal (~6 h)).

`CC(C)(C)C(=O)C(Oc1ccc(Cl)cc1)n1ccnc1` (centres undefined): the normalized intracellular growth by setting is: (time point: T3 (3 h)) 1.042 ± 0.0043; (time point: Tfinal (~6 h)) 1.12 ± 0.016.

`C[C@@H]1CN(c2c(F)c(N)c3c(=O)c(C(=O)O)cn(C4CC4)c3c2F)C[C@H](C)N1`: the normalized intracellular growth was determined as 1.08 ± 0.037 (time point: T3 (3 h)) and 0.0132 ± 0.002 (time point: Tfinal (~6 h)).

For `Nc1ccc(C(=O)O)cc1`, the normalized intracellular growth reads like this: (time point: T3 (3 h)) 1.023 ± 0.0022; (time point: Tfinal (~6 h)) 0.829 ± 0.11.

For the compound `CC1=C(C(=O)O)N2C(=O)[C@@H](NC(=O)[C@H](N)c3ccccc3)[C@H]2SC1`, the normalized intracellular growth by setting is: (time point: T3 (3 h)) 1.017 ± 0.0017; (time point: Tfinal (~6 h)) 1.07 ± 0.1.

For the compound `Cc1cc(-c2ccc(/N=N/c3ccc4c(S(=O)(=O)O)cc(S(=O)(=O)O)c(N)c4c3O)c(C)c2)ccc1/N=N/c1ccc2c(S(=O)(=O)O)cc(S(=O)(=O)O)c(N)c2c1O`, the normalized intracellular growth runs as follows: (time point: T3 (3 h)) 1.06 ± 0.038; (time point: Tfinal (~6 h)) 1.36 ± 0.084.

For `CC(C)Nc1ncccn1`, the normalized intracellular growth is 0.928 ± 0.053 (time point: T3 (3 h)) and 1.05 ± 0.2 (time point: Tfinal (~6 h)).

As to `CC(=O)OCC1=C(C(=O)O)N2C(=O)[C@@H](NC(=O)Cc3cccs3)[C@H]2SC1`, the normalized intracellular growth is, setting by setting: (time point: T3 (3 h)) 0.979 ± 0.037; (time point: Tfinal (~6 h)) 1.01 ± 0.027.

Regarding `Cc1cc2nc3c(=O)[nH]c(=O)nc-3n(CC(O)C(O)C(O)COP(=O)(O)O)c2cc1C` (centres undefined), the normalized intracellular growth reads like this: (time point: T3 (3 h)) 0.886 ± 0.064; (time point: Tfinal (~6 h)) 1.08 ± 0.19.

For the compound `Cc1oc(=O)oc1CN1CCN(c2cc3c(cc2F)c(=O)c(C(=O)O)c2n3C(C)S2)CC1` (centres undefined), the normalized intracellular growth is, setting by setting: (time point: T3 (3 h)) 1.14 ± 0.069; (time point: Tfinal (~6 h)) 0.0187 ± 0.0013.

In the case of `COc1cc(Cc2cnc(N)nc2N)cc(OC)c1OC`, the normalized intracellular growth (time point: T3 (3 h)) worked out at 0.563 ± 0.068 and the normalized intracellular growth (time point: Tfinal (~6 h)) is 0.155 ± 0.025.

For the compound `C=CC1=C(C(=O)O)N2C(=O)[C@@H](NC(=O)/C(=N\O)c3csc(N)n3)[C@H]2SC1`, the normalized intracellular growth reads like this: (time point: T3 (3 h)) 0.973 ± 0.034; (time point: Tfinal (~6 h)) 0.0262 ± 0.0031.

Turning to `CC(C)C[C@@H]1NC(=O)[C@H](CCCN)NC(=O)[C@H](C(C)C)NC(=O)[C@H](Cc2ccc(O)cc2)N[C@@H](CCC(=O)O)C(=O)N[C@@H](CC(N)=O)C(=O)[C@@H](Cc2ccccc2)NC(=O)[C@H](Cc2ccccc2)NC(=O)[C@@H]2CCCN2C(=O)[C@@H](Cc2ccccc2)NC1=O`, the normalized intracellular growth runs as follows: (time point: T3 (3 h)) 0.95 ± 0.055; (time point: Tfinal (~6 h)) 1 ± 0.064.

For the compound `CN(C)c1ccc2nc3ccc(=[N+](C)C)cc-3sc2c1`, the normalized intracellular growth is, setting by setting: (time point: T3 (3 h)) 1.29 ± 0.088; (time point: Tfinal (~6 h)) 1.4 ± 0.2.

For `N#Cc1ccc2c(c1)N(CCCN1CCC(O)CC1)c1ccccc1S2`, the normalized intracellular growth reads like this: (time point: T3 (3 h)) 1.04 ± 0.014; (time point: Tfinal (~6 h)) 0.869 ± 0.15.

Turning to `CCC(=O)O[C@H](CC(=O)O)C[N+](C)(C)C`, the normalized intracellular growth came to 1.06 ± 0.052 (time point: T3 (3 h)) and 1 ± 0.028 (time point: Tfinal (~6 h)).

`CC1(C)OC(=O)C(OCC2CC2)=C1c1ccc(S(C)(=O)=O)cc1`: the normalized intracellular growth runs as follows: (time point: T3 (3 h)) 1.15 ± 0.017; (time point: Tfinal (~6 h)) 1.2 ± 0.13.

`NC(=O)NC(=O)Cc1ccccc1`: the normalized intracellular growth is, setting by setting: (time point: T3 (3 h)) 0.993 ± 0.021; (time point: Tfinal (~6 h)) 0.979 ± 0.038.

`CC(=O)OCC1=C(C(=O)O)N2C(=O)[C@@H](NC(=O)CSc3ccncc3)[C@H]2SC1` gave a normalized intracellular growth (time point: T3 (3 h)) of 1 ± 0.024 and a normalized intracellular growth (time point: Tfinal (~6 h)) of 0.957 ± 0.042.

As to `COCC1=C(C(=O)OC(C)OC(=O)OC(C)C)N2C(=O)[C@@H](NC(=O)/C(=N\OC)c3csc(N)n3)[C@H]2SC1` (some centres undefined), the normalized intracellular growth (time point: T3 (3 h)) turned out to be 0.953 ± 0.066 and the normalized intracellular growth (time point: Tfinal (~6 h)) was 1.06 ± 0.2.

Take `CCOC(=S)SSC(=S)OCC`: the normalized intracellular growth is, setting by setting: (time point: T3 (3 h)) 0.994 ± 0.036; (time point: Tfinal (~6 h)) 0.924 ± 0.067.

On to `CC=CC1=C(C(=O)O)N2C(=O)[C@@H](NC(=O)[C@H](N)c3ccc(O)cc3)[C@H]2SC1`, for which the normalized intracellular growth is 1.06 ± 0.039 (time point: T3 (3 h)) and 0.738 ± 0.11 (time point: Tfinal (~6 h)).

`Cn1nnnc1SCC1=C(C(=O)O)N2C(=O)[C@@H](NC(=O)[C@H](O)c3ccccc3)[C@H]2SC1`: the normalized intracellular growth came out at 1.08 ± 0.041 (time point: T3 (3 h)) and 1.02 ± 0.17 (time point: Tfinal (~6 h)).

Take `CN(Cc1cnc2nc(N)nc(N)c2n1)c1ccc(C(=O)NC(CCC(=O)O)C(=O)O)cc1` (racemic): the normalized intracellular growth is 1.05 ± 0.046 (time point: T3 (3 h)) and 0.825 ± 0.024 (time point: Tfinal (~6 h)).

On to `CNC(=O)c1c(I)c(NC(C)=O)c(I)c(C(=O)O)c1I`, for which the normalized intracellular growth is 1.01 ± 0.056 (time point: T3 (3 h)) and 0.883 ± 0.21 (time point: Tfinal (~6 h)).

The compound `CO/N=C(\C(=O)N[C@@H]1C(=O)N2C(C(=O)O)=C(COC(C)=O)CS[C@H]12)c1csc(N)n1` gave a normalized intracellular growth (time point: T3 (3 h)) of 0.898 ± 0.017 and a normalized intracellular growth (time point: Tfinal (~6 h)) of 0.178 ± 0.0072.

In the case of `O=C(O)CN(CCN(CC(=O)O)CC(=O)O)CC(=O)O.[Na+].[Na+].[Na+]`, the normalized intracellular growth reads like this: (time point: T3 (3 h)) 1.03 ± 0.021; (time point: Tfinal (~6 h)) 1.54 ± 0.093.

Compound `CC1(C)[C@H]2CC[C@]1(CS(=O)(=O)O)C(=O)C2=Cc1ccc(C=C2C(=O)[C@@]3(CS(=O)(=O)O)CC[C@@H]2C3(C)C)cc1` registered a normalized intracellular growth (time point: T3 (3 h)) of 0.978 ± 0.028 and a normalized intracellular growth (time point: Tfinal (~6 h)) of 1.17 ± 0.22.

In the case of `CO/N=C(\C(=O)N[C@@H]1C(=O)N2C(C(=O)O)=C(CSC(=O)c3ccco3)CS[C@H]12)c1csc(N)n1`, the normalized intracellular growth was determined as 1 ± 0.029 (time point: T3 (3 h)) and 0.0233 ± 0.0029 (time point: Tfinal (~6 h)).

Take `Cc1ncc(CSSCc2cnc(C)c(O)c2CO)c(CO)c1O`: the normalized intracellular growth (time point: T3 (3 h)) stood at 0.943 ± 0.057 and the normalized intracellular growth (time point: Tfinal (~6 h)) came to 1.06 ± 0.015.
